Among the data in PubChem BioAssay are composite z-score values, retold here.

Fibroblast growth factor 10 (Homo sapiens), sequence (O15520 whole entry, looked up): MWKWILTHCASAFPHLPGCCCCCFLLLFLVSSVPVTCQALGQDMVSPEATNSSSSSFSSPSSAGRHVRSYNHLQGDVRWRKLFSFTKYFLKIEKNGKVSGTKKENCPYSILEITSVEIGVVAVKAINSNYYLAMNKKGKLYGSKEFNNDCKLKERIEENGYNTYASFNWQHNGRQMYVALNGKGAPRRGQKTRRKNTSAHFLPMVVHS

The assay concerns the target Fibroblast growth factor 10 (Homo sapiens) (UniProt O15520). In words: compounds binding fibroblast growth factor 10 – biochemical, small-molecule microarray, 635 nm fluorescence, primary screen (AID 1102). Particulars: FGF10 binding, fluorescence 635 nm, higher = more signal.
As for `COCCOC(=O)N1C(=O)[C@@]2(c3cc(C#CCCO)ccc31)[C@H](C(=O)N1CCCCCCC1)[C@H]1C(=O)O[C@H](c3ccccc3)[C@H](c3ccccc3)N1[C@@H]2c1ccc(OCCO)cc1`, the composite z-score was 0.888. `C=CC[C@@]12N=C(c3ccc(OCCCO)cc3)O[C@@H]1c1ccccc1N(C)C2=O`: the composite z-score is 1.38.

Consider `O=C1C2C=CC(C(O)Cc3ccccc3)N(n3cnnc3)C2C(=O)N1Cc1ccccc1` (stereo not given), for which the composite z-score was 0.33. Regarding `CCN(CC)c1ccc(N2CC=CC34O[C@@H]5C=CCCOC(=O)C5[C@H]3C(=O)N(CCCCCCO)[C@@H]4C2=O)cc1` (stereo not given in full), the composite z-score is -1.26. The figure for `O=C1c2ccccc2[C@](Cc2ccccc2I)(C(=O)NCCN2CCOCC2)[C@H](c2ccc(CO)cc2)N1C1CCCCC1` is 0.82; for `[N-]=[N+]=Nc1ccccc1[C@@H]1OC(c2ccc(OCCCO)cc2)=N[C@]1(CCS(=O)(=O)c1ccccc1)C(N)=O` it is 1.09; for `CN(C)C(=O)[C@@]1(CCS(=O)(=O)c2ccccc2)COC(c2ccc(OCCCO)cc2)=N1` it is 0.314. Turning to `CC(C)C[C@@H]1NC(=O)[C@@H]2C[C@H](C(=O)O)[C@H](c3cccc(OCCO)c3)N2C1=O`, the composite z-score is -0.246. Compound `CCOC(=O)C[C@H]1[C@H](OC(=O)c2ccc(-c3ccccc3)cc2)[C@@H](NC(=O)Cc2ccc(OC)cc2)c2cc(OCCCO)ccc2N1C(=O)c1ccccc1` yielded a composite z-score of 0.219. `C=C(CCCC)/C(=C/C[C@H](OC(C)=O)c1ccccc1OCCO)c1cc(C(=O)OC)ccc1OC` returned a composite z-score of 0.143.

In turn, `C=CCC(OC(C)=O)[C@@H]1[C@@H](N(Cc2ccc(-c3ccccc3)cc2)C(=O)c2cccc3ccccc23)c2cc(OCCCO)ccc2N1C(=O)c1ccc(-c2ccccc2)cc1` (stereo not given in full) had a composite z-score of 0.164. `Cc1ccc(S[C@]2(C(=O)NCCCN(C)C)CC(=O)N(Cc3cc(C(F)(F)F)cc(C(F)(F)F)c3)[C@@H]2c2ccc(CO)cc2I)cc1` showed a composite z-score of -0.833. In turn, `CCC[C@@H]1C[C@@]1(CCC)[C@@H](NC(=O)c1ccccc1)c1cccc(Cl)c1` had a composite z-score of 0.905. Consider `COc1ccccc1CN1C(=O)c2ccccc2[C@@]2(Cc3ccccc3N(CC(C)C)C2=O)[C@@H]1c1ccc(CO)cc1`, for which the composite z-score is -0.285. Take `Cc1ccc(N2C(=O)c3ccccc3[C@@H](C(=O)NC3CC3)[C@@H]2c2ccc(CO)cc2)nc1`: the composite z-score is -1.5.

As to `C=C[C@H](CO[Si](CC)(CC)CC)N(Cc1ccc(OC(C)=O)c(OC)c1)S(=O)(=O)c1ccc(Br)cc1`, the composite z-score worked out at 0.365.

Regarding `O=C1NC(=O)C2C1C=CC(C(O)c1cc(C(F)(F)F)cc(C(F)(F)F)c1)N2Nc1ccccn1` (stereo not given), the composite z-score is 0.163. Turning to `C[N+](C)(C)CCCC[C@@H]1NC(=O)[C@H]2C[C@@H](C(=O)NCCCCCCNC(=O)CS)[C@@H](c3cccc(OCCO)c3)N2C1=O`, the composite z-score was -0.85.

For the compound `CC(C)NC(=O)[C@@H]1c2ccccc2C(=O)N(C2Cc3ccccc3C2)[C@H]1c1ccc(CO)cc1`, the composite z-score amounted to 0.16.

Compound `C=C(CC1([C@@H](NP(=O)(c2ccccc2)c2ccccc2)[C@H]2C[C@@H]2CCCC)CC1)c1ccccc1` showed a composite z-score of 0.0431. For `CCOC(=O)C[C@H]1[C@H](OC(=O)c2ccc(C(=O)c3ccccc3)cc2)[C@@H](NC(=O)c2ccc3ccccc3n2)c2cc(OCCCO)ccc2N1C(=O)c1ccccc1`, the composite z-score was found to be 0.719.

Take `O=C1C[C@@](C(=O)NCCN2CCOCC2)(c2ccc([N+](=O)[O-])cc2)[C@@H](c2ccc(CO)cc2)N1CC12CC3CC(CC(C3)C1)C2`: the composite z-score turned out to be 1.22. The figure for `CC(C)=CCN[C@H](CO)c1ccccc1` is 0.795; for `COC(=O)[C@@]1(Cc2ccc(OC)cc2)[C@H]2c3cc(C(=O)N(C)C)n(C)c3C[C@H]2CN1C(=O)c1ccccc1` it is 0.924; for `CN1C(=O)C2C=CC(C(O)c3ccc([N+](=O)[O-])cc3)N(N3CCCCC3)C2C1=O` (stereo not given) it is 0.941. Take `CC(=O)n1cc(C(O)C2C=CC3C(=O)N(c4ccccc4)C(=O)C3N2Nc2ccc([N+](=O)[O-])cc2)c2ccccc21` (stereo not given): the composite z-score is -0.0673. In the case of `O=C(c1ccccc1)N1Cc2ccccc2C[C@@]2(COC(c3ccc(OCCCO)cc3)=N2)C1=O`, the composite z-score is 1.1. The compound `O=C(c1ccccc1)N1C(=O)[C@]2(COC(c3ccc(OCCCO)cc3)=N2)Cc2ccccc21` registered a composite z-score of 1.07.

For the compound `CCCC[C@@H]1C[C@H]1[C@@H](NC(=O)c1ccccc1)c1ccc(C(=O)OC)cc1`, the composite z-score is -0.358.

`COc1cc2c(cc1O)C(C1CC1)N(Cc1sc3ccccc3c1Cl)CC2` (stereo not given) returned a composite z-score of -0.326. In the case of `O=C1N(Cc2ccccc2)c2ccccc2[C@@H]2OC(c3ccc(OCCCO)cc3)=N[C@]12CCS(=O)(=O)c1ccccc1`, the composite z-score was 0.17. For `CO[C@H]1O[C@H](CO)[C@@H](OC(=O)Nc2cccc(F)c2)[C@H](OC(=O)Nc2ccccc2)[C@@H]1OC(=O)Nc1ccccc1`, the composite z-score was 1.35. `COc1ccc(CCNC(=O)[C@@]2(Sc3ccc(C)cc3)CC(=O)N(C(C)C)[C@@H]2c2ccc(CO)cc2I)cc1` gave a composite z-score of -0.316. `Cc1ccc(S[C@]2(C(=O)NCCCN(C)C)CC(=O)N(Cc3cc(C(F)(F)F)cc(C(F)(F)F)c3)[C@@H]2c2ccc(CO)cc2)cc1` had a composite z-score of -1.11. The compound `CC(C)NC(=O)[C@@]1(c2ccc([N+](=O)[O-])cc2)CC(=O)N(C2CCCCC2)[C@@H]1c1ccc(CO)cc1I` returned a composite z-score of -0.0505.
